# eIF4E 4G PPI: blocks eIF4E binding to eIF4G | TR-FRET eIF4E-eIF4GI(517-606) binding, 2 h | inhibition, % at 21.7 µM | 0.37% of 220,000 active;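 active means inhibition above about 30%, limit read from the data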
# 14-3-3 Bad PPI: disrupts binding of bovine 14-3-3 zeta to phospho-Bad peptide. P63103. inhibition, % at 21.7 µM. TR-FRET 14-3-3zeta/Dy647-pBad peptide displacement, 1 h. 0.71% of 220,000 active;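 active means inhibition above about 70%, limit read from the data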
# Mcl-1 Bim block: human Bim-Mcl-1 interaction inhibition; Q07820; Bead-based flow cytometry, Bim peptide-Mcl-1 binding; inhibition, % at 10 µM; 0.1% of 190,000 active; AID 1009; in the data active means inhibition above about 40%
# Hck Nef HTS: human Hck-Nef kinase inhibition. Recombinant Hck-YEEI plus Nef, Z-Lyte FRET kinase assay. inhibition, % at 20 µM. 0.68% of 220,000 active. AID 463187;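 active means Hck-Nef kinase inhibition above about 50%, limit read from the data; inactive means inhibition below that limit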
# Mcl1-Bid inh: Mcl-1/Bid interaction inhibition; TR-FRET Mcl-1/Bid-Dy647 peptide binding, 1536-well; inhibition, % at 21.7 µM; 0.97% of 220,000 active; Q07820;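 active means compounds that cut the binding signal by more than half at the single screening dose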;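 further: His-tagged Mcl-1 with europium anti-His antibody binding Bid BH3 peptide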
# Mcl1 Noxa PPI: disrupts binding of human Mcl-1 to Noxa peptide; Q07820; TR-FRET Mcl-1/Noxa peptide binding, 2 h; inhibition, % at 21.7 µM; 1.5% of 220,000 active;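 active means compounds that cut the protein-peptide binding signal by more than 50% relative to plate controls in a single-dose test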;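 further: His-tagged Mcl-1 with rhodamine Noxa BH3 peptide and terbium anti-His antibody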
# A number is an active result; – = inactive; · = no result shown; ! = a repeat was not active; [ ] = another dose, or the depositor's remark. Hits are enriched below; roughly 3.5% of the tested compounds scored in any of these assays.
SMILES,eIF4E 4G PPI,14-3-3 Bad PPI,Mcl-1 Bim block,Hck Nef HTS,Mcl1-Bid inh,Mcl1 Noxa PPI
CSCc1nc2sc(C(=O)Nc3nc(C)cs3)c(C)c2c(=O)[nH]1,–,–,–,–,–,79
O=C(Nc1ccc2[nH]c(=S)sc2c1)c1ccccc1,–,–,–,–,–,–
COc1ccc(S(=O)(=O)N(Cc2ccccc2)Cc2nc3ccccc3c(=O)[nH]2)cc1,–,–,–,–,–,–
COCCCN=C1NN=C(c2cc(C)n(Cc3ccco3)c2C)CS1,–,–,–,–,–,–
CC(=O)Nc1ccc(S(=O)(=O)NCc2ccc(C(=O)NCc3ccc(Cl)cc3)cc2)cc1,–,74,–,–,–,–
N/C(=N\OC(=O)CCC1CCCC1)c1ccncc1,–,–,95,–,–,–
CCCCN(C)CCCNC(=O)c1cn(CC)c2ccc(S(=O)(=O)N3CCc4ccccc4C3)cc2c1=O,–,–,–,–,–,53
COc1ccc(/C=N/NC(=O)c2cccc([N+](=O)[O-])c2)cc1OC,–,–,–,–,–,–
COc1ccc(C2C3=C(CC(C)(C)CC3=O)OC(N)=C2[N+](=O)[O-])cc1 (stereo unspecified),–,–,–,–,–,–
CCOCCCNC(=O)C(NC(=O)c1ccc(NC(C)=O)cc1)c1ccc(C)cc1 (stereo unspecified),–,–,–,–,–,–
CCN(c1ccc(NC(=O)COC(=O)/C=C/c2cccs2)cc1)C(C)C,–,–,–,–,–,84
CCc1cc(-c2n[nH]c(=S)n2-c2ccccc2C)cs1,–,–,–,–,–,–
O=C(CC(Nc1ccccc1)c1ccccc1)C1CC1 (stereo unspecified),–,–,·,–,–,–
CN(C)c1ccc(NC(=O)/C=C/c2ccccc2Cl)cc1,–,–,–,–,–,77
Cc1nccn1CC(O)COC1CCCCC1 (stereo unspecified),–,–,–,–,62,–
CCOc1ccc(N2CC(C(=O)Nc3cccc(S(=O)(=O)NC4=NCCC4)c3)CC2=O)cc1 (stereo unspecified),97.2,–,·,–,–,–
CCOc1cc(N2CCOCC2)c(OCC)cc1NC1=NCCCCC1,–,–,–,–,–,–
CCCC(c1nnnn1CCOC)N1CCN(C(=O)c2ccco2)CC1 (stereo unspecified),–,81,–,–,–,–
Cc1ccc(C#CC[N+](C)(C)CC#Cc2ccccc2)cc1,–,–,–,–,–,–
Cc1ccc(S(=O)(=O)Nc2c(C)nc3nc[nH]n3c2=O)c(C)c1,–,–,–,–,–,–
CCCCOc1ccc(NC(=O)Nc2nnc(C)s2)cc1,–,–,·,–,–,–
O=C(N/N=C/C(Br)=C\c1ccccc1)c1cccs1,–,–,·,–,–,–
Cc1cccc(-n2c(C)cc(/C=C3/C(=N)N4C(c5ccccc5)=CSC4=NC3=O)c2C)c1,–,–,–,–,–,–
Cc1ccc(NC(=O)COc2ccc(/C=N/NC(=O)CSCc3ccccc3)cc2)cc1,–,–,–,–,–,–
Cc1ccc(-c2c[nH]c(=S)n2-c2ccccc2F)cc1,–,–,–,–,–,–
SMILES,eIF4E 4G PPI,14-3-3 Bad PPI,Mcl-1 Bim block,Hck Nef HTS,Mcl1-Bid inh,Mcl1 Noxa PPI
Cn1c(COc2ccccc2)nnc1SCCSc1nnc(COc2ccccc2)n1C,–,–,–,–,–,·
CCOc1ccc(C(=O)Nc2nnn(CC)n2)cc1,–,–,62,–,–,–
CC1=NN(c2ccc(C)cc2)C(=O)/C1=C\c1ccc(Br)s1,–,–,92,–,–,–
COc1ccccc1OC1=NS(=O)(=O)c2ccccc21,–,85,–,–,–,–
FC(F)(F)c1ccc(N2CCOCC2)c(NC2=NCCCCC2)c1,–,82,–,–,–,–
COc1cc2c(cc1OC)N1C(=O)CC(OCC(=O)O)C3C4CC5(CCN5C(=O)C4=O)C2C31 (stereo unspecified),–,–,–,–,–,–
O=C(NCc1ccccn1)C(=O)NN=C1CCCCCCC1,–,–,–,–,–,–
O=C(NC1CC1)C1=C[C@@H](C2CCCCC2)C[C@@H](OCc2ccc(CO)cc2)O1,–,–,–,–,–,–
O=C(COC(=O)c1ccc(Cl)nc1)Nc1ncc(Cl)cc1Cl,–,–,–,–,–,–
O=C(NCc1nc2ncc(Br)cc2[nH]1)c1ccccc1,–,–,–,–,73,–
CCOC(=O)c1ccc(-c2nnc(-c3ccc(Cl)cc3Cl)o2)cc1,–,–,–,–,–,–
CNC(=S)N(Cc1ccc2c(c1)OCO2)C1CC(=O)N(c2ccc(F)cc2)C1=O (stereo unspecified),–,–,–,–,–,–
Cc1sc2nc(CN3CCN(c4ccc(O)cc4)CC3)[nH]c(=O)c2c1C,–,–,·,–,–,67.1
COc1ccc(NC(=O)c2cc3c(s2)CCC(C)C3)cc1S(=O)(=O)N1CCOCC1 (stereo unspecified),–,–,–,–,–,–
COc1ccccc1NC(=O)COc1ccc(/C=N/NC(=O)CSCc2cc(C)cc(C)c2)cc1,–,–,–,–,57,–
Cc1ccc(S(=O)(=O)CCC(=O)OCC(=O)Nc2ncc(Cl)cc2Cl)cc1,–,–,–,–,87.3,–
O=[N+]([O-])c1ccc2[nH]c3nc4ccccc4nc3c2c1,–,–,·,–,–,64
O=C(CN1C(=O)/C(=C\c2cccc(F)c2)Oc2ccccc21)N1CCN(c2ccccn2)CC1,–,–,–,–,54,–
O=C(/C(=N/N=C/c1ccc(O)c(O)c1)c1ccccc1)c1ccccc1,–,–,–,–,–,51
CN1CCN(S(=O)(=O)c2ccc(N3CCN(C(c4ccccc4)c4ccccc4)CC3)nc2)CC1,–,–,–,–,–,–
CSc1cccc(NC(=O)CN(C)S(=O)(=O)c2ccccc2)c1,–,–,–,–,72,–
COC(=O)C1CCN(C(=O)Nc2ccccc2)CC1,–,–,–,–,–,–
N=c1c2c(-c3ccccc3)c(-c3ccccc3)oc2ncn1CCCN1CCOCC1,–,–,–,–,–,–
COc1cc(C(=S)N2CCN(c3ccccc3Cl)CC2)cc(O)c1O,–,–,–,–,–,60
Oc1ccc(/C=N/Nc2nccnc2Cl)cc1,–,–,–,–,–,–
CC(=O)Oc1ccc2ccc(=O)oc2c1,–,–,–,122,–,–
Cc1nn2c(COc3ccc(NC(=O)C(C)C)cc3)nnc2c2ccccc12,–,85,–,–,–,–
O=C(O)c1cc(N/N=C/c2ccc(N3CCOCC3)s2)ccc1Cl,–,–,–,–,–,85.9
CN1CCc2nc3sc(C(=O)C45CC6CC(CC(C6)C4)C5)c(N)c3cc2C1,–,81[fluorescence artefact?],–,–,85,58

# Screening results as filed in PubChem BioAssay.
